Results reported in article PMC12136788.
Whole data set: some 24,000 sequences, median “enrichment r” near 0.99, cut for the highest 2% near 3.7. Not all results are given here.

T1: UNK ZnF1-3 (human, UniProt Q9C0B0 31-174)
T1 sequence: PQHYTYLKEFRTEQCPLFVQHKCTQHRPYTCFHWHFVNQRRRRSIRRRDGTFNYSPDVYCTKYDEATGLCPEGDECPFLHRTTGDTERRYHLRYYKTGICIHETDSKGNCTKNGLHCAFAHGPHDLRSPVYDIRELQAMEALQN

B1: chr3:179287964:179287965:+_ENSG00000136518_ENST00000429709|hu_hu|hu_hu_hu_mus_True|88_108 (ssRNA)
RNA: GGGAGUUCUACAGUCCGACGAUCCUUUAGAGGUGAAAUGGCCUCCAUAUUCUCCCUGGGCACGCGGAGGGCAUUGGUGUCUAUGUAGUAGGUGGGCCCGCCCUGCUUGCCUUUGUCACCAUCAAUCUCCAUCAUUGUACUUCCCAACAGAGGAUUGAGCAUCA
B2: chrX:71549400:71549401:+_ENSMUSG00000019087_ENSMUST00000019231|mus_hu|mus_mus_mus_hu_False|8_98 (ssRNA)
RNA: GGGAGUUCUACAGUCCGACGAUCGCAGUAGGAAGAGCAAACCUUUCCAGUCCAGUGCGCUGCAGGGUGGGAAAGCAACAACACGGACACCGUCCCACCCUCAACCCCCCCACUGGCACAGGGUCACAUCUGGGUCAUCAAAGACAACAGAGGAUUGAGCAUCA
B3: 120770645_120770765_141_5pUTR_ENSMUSG00000043207_ENSMUST00000058754|mouse|control|control (ssRNA)
RNA: GGGAGUUCUACAGUCCGACGAUCCUCAGCGACACGCGUCCCUCGGAGAGUGCCAGCGGUGUCACAACAAUACGGGUCCCUUCCGAGGGCUUCUUCAGACGCCCAUUCCCUCAGCUUUGCCAGAAGUGUCACAAAGACACGAUUCAACAGAGGAUUGAGCAUCA
B4: chr7:118215947:118215948:-_ENSMUSG00000005610_ENSMUST00000162415|mus_mus|FALSE|FALSE (ssRNA)
RNA: GGGAGUUCUACAGUCCGACGAUCGGUCCUUGCAAUAGACUGCCUCUGCUUGAGAACUUAGGAUGUAAUUAUUGCAUGCUGCUAAUAUUCUAUCUAAACAUUAAGGAUACUCCUAAAGUAUUUGAUGGUAGACUAUGAUUAAGACAACAGAGGAUUGAGCAUCA
B5: 78432385_78432637_487_CDS_ENSG00000162613_ENST00000370768|human|control|control (ssRNA)
RNA: GGGAGUUCUACAGUCCGACGAUCUUCAGGUGUUCCAGUUAACAUACAGGACCUUUCUGGAAGGCCACCACUGUCAGGAGCUAUCUGUAUUUUGCAUCCAGAUUCCUGUUGUAUGCGUGAGAUCUGUUCACCUCCUCUGCCAAUCAACAGAGGAUUGAGCAUCA
B6: chr8:35203877:35203878:-_ENSMUSG00000031513_ENSMUST00000033910|mus_hu|FALSE|FALSE (ssRNA)
RNA: GGGAGUUCUACAGUCCGACGAUCGGAAGGGCACAUCCAAGCAUCAAAAACAUCAGUCCGAUUGCUCCUCCAAAGGACAAACUAAUCAAAGCUUUGAUGCCUGCCAUGGCGGUGACGUCGCUCCUGGCUCCACGACCCGAGGCGCAACAGAGGAUUGAGCAUCA
B7: chr2:48026839:48026840:+_ENSG00000116062_ENST00000540021|hu_hu|hu_hu_hu_mus_False|38_108 (ssRNA)
RNA: GGGAGUUCUACAGUCCGACGAUCAUAGUGUGCCACUAGCGUCCUAAAUCUGGAACAGUGGCGGUCAUCCGAAAACUGGCCGAUGAAAAACUUGCCCAGUGAAGUAUCCACAAAGCAAACACCAUACACACGAGUGUGACCAGACAACAGAGGAUUGAGCAUCA
B8: chr16:46990815:46990816:-_ENSG00000069345_ENST00000563158|hu_hu|motif|central (ssRNA)
RNA: GGGAGUUCUACAGUCCGACGAUCUCAAAAUGAAGAUGUAAAGCUUUGUGGUUAGUUUAAAUUAUACACUCUGUAGAUACGGUACCAAUUUUAAAAGUUAUACAUAGACCAACAGAUGUCCCUCAGUUCAUCUGGAUUGAUAAGCAACAGAGGAUUGAGCAUCA
B9: chr1:220276048:220276049:+_ENSG00000067704_ENST00000302637|hu_hu|hu_hu_hu_mus_True|8_78 (ssRNA)
RNA: GGGAGUUCUACAGUCCGACGAUCGCAAAUUGCCUGGUUGGCGGGAAUUGUCCAAGGUUGUGUGGUCCAAACUAAAACGCUAACAGGGGAUGAGGCAUCUGUAAGAGACUCCAACUUCGGAGGAGGUUUUAAGAGAGGGAAUCUCAACAGAGGAUUGAGCAUCA
B10: chr9:62645482:62645483:-_ENSMUSG00000032244_ENSMUST00000034775|mus_hu|FALSE|FALSE (ssRNA)
RNA: GGGAGUUCUACAGUCCGACGAUCUACUGUGGUAUGGUUCACGUUGGCUCCAUGGCUGACUAGAAGUUUAACAACUUCAAAAUGUCCUGCUCCAGCUGCACACCAAAGAGCAGUGGCACCAUCAAUGACAUACCCGUCGAAGCGCAACAGAGGAUUGAGCAUCA
B11: chr2:232319755:232319756:-_ENSG00000115053_ENST00000322723|hu_hu|motif|central (ssRNA)
RNA: GGGAGUUCUACAGUCCGACGAUCAAAAGUUUAUAUGAAUAUCCAGUCAAAACCAACACGGUAUUGCCCUUGAAAUGUUAACGGGACGGAUUUCCAAGGAGACCACAGGACUGUAUACUGUCUUGGAAUGUCCUCAGAAGGCUCCAACAGAGGAUUGAGCAUCA
B12: 69235085_69235205_3312_3pUTR_ENSG00000135679_ENST00000462284|human|control|control (ssRNA)
RNA: GGGAGUUCUACAGUCCGACGAUCGGCUGGAGAAUAAGUACAUUUUUACAGCCGGGUGUGGUGGCUAACGCCUGUAAUCCUACUUAGCACUUUGCGAGGCCAAGACAGGAGGAUCUCUUGAGCCCAGGAGUUCGAGACCAGCCUCAACAGAGGAUUGAGCAUCA
B13: chr11:79222206:79222207:+_ENSMUSG00000020716_ENSMUST00000071325|mus_hu|FALSE|FALSE (ssRNA)
RNA: GGGAGUUCUACAGUCCGACGAUCUUUUGUAAAUUCAUCUGGAUAAUUUUCUACCCAGUUCCAAAAUGCCUUUUCCAGGCUAUUUAUAACUGCUAACUGCGCAACCUUCUUUAGGGCUUUAAAUUUAAAUGCUGUUUCCUUCAGCAACAGAGGAUUGAGCAUCA
B14: 62954625_62958383_5419_CDS_ENSG00000116641_ENST00000251157|human|control|control (ssRNA)
RNA: GGGAGUUCUACAGUCCGACGAUCUGCUUCUUGAAGUUUACCAUGAAUUGUGGAUAGUUUCUUUGCAUCCCGAUUAGCUUCAUGAAUAGGAAUAAGUACUUUGUAAACUUCAUUAACUGCUUCAUACAUGCCAGCCAUAGAGAACAACAGAGGAUUGAGCAUCA

Molecular target: T1, UNK ZnF1-3
Test: nsRBNS (natural sequence RNA bind-n-seq); RBNS binding buffer (assumed for nsRBNS): 25 mM Tris pH 7.5, 150 mM KCl, 3 mM MgCl2, 0.01% Triton X-100, 500 ug/ml BSA, 20 U/ml SUPERase-In, 4 C; UNK is unkempt and MSI1 is Musashi-1; names of the RNAs are library labels; protein concentration not given here; high values mean tight binding

Binder | binding signal
B1 | 0.786 enrichment R
B2 | 0.928 enrichment R
B3 | 0.703 enrichment R
B4 | 1.31 enrichment R
B5 | 0.709 enrichment R
B6 | 2.82 enrichment R
B7 | 1.07 enrichment R
B8 | 0.61 enrichment R
B9 | 1.91 enrichment R
B10 | 0.893 enrichment R
B11 | 0.847 enrichment R
B12 | 1.12 enrichment R
B13 | 0.853 enrichment R
B14 | 1.01 enrichment R
